# Source: PubChem
# Giardia FBPA inh – Giardia lamblia aldolase inhibition; A8B2U2; purified Giardia FBPA; Potency, µM (series often up to 59.6 µM), most hits filed as inhibitors; 290,000 compounds, 0.71% hits; AID 2451; also: nearly all actives have a fitted effect of over 55% in size
# Target sequence (A8B2U2 whole entry, looked up): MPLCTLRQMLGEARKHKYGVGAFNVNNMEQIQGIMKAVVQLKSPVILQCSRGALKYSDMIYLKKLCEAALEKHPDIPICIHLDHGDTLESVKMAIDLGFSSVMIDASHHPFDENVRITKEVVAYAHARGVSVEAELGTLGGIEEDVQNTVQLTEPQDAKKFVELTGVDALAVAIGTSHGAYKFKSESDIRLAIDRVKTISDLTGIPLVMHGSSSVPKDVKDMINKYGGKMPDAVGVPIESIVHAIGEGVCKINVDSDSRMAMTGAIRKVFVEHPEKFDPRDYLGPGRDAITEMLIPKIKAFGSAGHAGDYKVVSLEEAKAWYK
#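 Giardia FBPA (40 nM reagent) was preincubated 10 min at RT with compound (up to 57.5 uM final), then substrate plus GAPDH/TPI/NAD/arsenate coupling system with diaphorase/resazurin was added; resorufin fluorescence (525/598 nm) was read after 20 min.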
# Pf growth 96h – P. falciparum growth inhibition at 96 hour, primary screen for plastid delayed-death inhibitors; P. falciparum luciferase reporter growth, 96 h; Potency, µM (titrated, usually from 28.7 µM), usual class: inhibitors; 320,000 compounds, 6.9% hits
#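 Infected RBCs, 2% Hct / 0.05% parasitemia final; luciferase-reporter P. falciparum; cpd 96 h, 37 C, 5% CO2; luciferase detection reagent; luminescence.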
# Shiga toxin inh – blocks Shiga toxin action in Vero cells; Vero cells, Shiga toxin protein synthesis inhibition reporter; 290,000 compounds, 9.2% hits; inhibition, % at 38.7 µM; AID 2315; in the data active = inhibition mostly above about 28%, no sharp cut-off; inactive = mostly below about 43%
# NS1 function inh – inhibitors of influenza NS1 protein function | 270,000 compounds, 0.4% hits | Potency, µM (doses to about 46.1 µM); calls by dose curve; also: actives are rising curves; nearly all actives have a fitted effect of over 50% in size
#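 Read-out: OD600 growth recovery of NS1-expressing budding yeast. Cells grown overnight at 30C in -URA glucose medium, washed, resuspended and diluted 1:100 in 2% galactose assay medium, pH 6.0. Same strain lacking NS1 served as positive control.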
# Pf growth 48h – P. falciparum growth inhibition at 48 hours (one generation); 310,000 compounds, 5.9% hits; P. falciparum luciferase growth in erythrocytes, 48 h; AID 504832; Potency, µM (top dose mostly 28.7 µM), most hits filed as inhibitors
#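 Compounds are pin-transferred into medium, infected erythrocytes (2% hematocrit, 0.1% parasitemia final) are added, and plates sit one parasite generation at 37 C in 5% CO2. Detection reagent is then added and luminescence measured.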
# Cycloheximide cs – affects cycloheximide protein synthesis inhibition readout, counter-screen; 300,000 compounds, 12% hits; max response, %; cell reporter, cycloheximide protein synthesis inhibition counterscreen; in the data active = max response mostly above about 13%, no sharp cut-off; inactive = mostly below about 14%; also: read at 38.3 µM for the half of the compounds with a filed dose
# Hits are given with their value; . = inactive; ? = inconclusive; / = not tested or not shown; [ ] = dose if it differs, or a comment. An excerpt weighted towards active compounds, which were near 21% of everything screened. Unless noted, calls follow the shape of the dose curve; as a rule, active = well fitted curve in the direction sought with a large enough effect; inconclusive = small, poorly fitted or top-dose-only effect, or another doubt; inactive = no such curve, though single readings can be large; an effect the other way counts as inactive or inconclusive.
SMILES,Giardia FBPA inh,Pf growth 96h,Shiga toxin inh,NS1 function inh,Pf growth 48h,Cycloheximide cs
Cc1ccc(N2C(=O)c3ccccc3C2=O)cc1C,.,?,.,.,.,.
OCC#CCSc1nnc(-c2ccncc2)o1,.,0.294µM,.,.,.,.
O=C(O)C(Sc1ccc(Cl)cc1)Sc1ccc(Cl)cc1,/,/,/,.,/,/
CC1=C(C(=O)Nc2cc(C(=O)N3CCN(c4cccc(C)c4C)CC3)ccc2C)SCCO1,/,10.4µM,.,.,.,.
OC(C#Cc1ccccn1)c1cccs1 (stereo not given),?,.,48,.,10µM,51
CCCCCCCCCCCCCCCC(=O)OC(CO)CO,.,/,/,/,/,/
N#Cc1cccc(C(=O)Nc2cccc(S(=O)(=O)N3CCCC3)c2)c1,/,.,.,.,?,.
COc1ccc(N(CC(=O)NCc2ccc(F)cc2)S(=O)(=O)c2c(C)noc2C)cc1,/,10µM,.,.,.,.
CC(C)(C)c1ccc(C(=O)N2CCCC2c2cccs2)cc1 (stereo not given),.,?,.,.,15µM,.
CC1CC=CC2C1C(=O)N(Cc1ccccc1)C2c1ccc(Br)cc1F (stereo not given),.,/,.,/,/,.
CCC(=O)N1CCc2cc(S(=O)(=O)N3CCCCCC3)ccc21,/,?,.,.,.,.
CCOC(=O)C1=C(C)NC(SCC(=O)O)=C(C#N)C1c1ccco1 (stereo not given),.,.,.,.,.,.
COc1ccc(S(=O)(=O)c2cnc3ccc(OC)cc3c2N2CCC3(CC2)OCCO3)cc1,.,8.3µM,.,.,?,.
COc1ccc(OCCn2cc(C=O)c3ccccc32)cc1,.,?,.,.,.,.
COc1ccc(/C=N/Nc2nc(N3CCCCC3)nc(N3CCCCC3)n2)cc1[N+](=O)[O-],.,.,.,.,?,.
CCCCCC(=O)Nc1nc(C)c(-c2csc(Nc3cc(OC)ccc3OC)n2)s1,.,11.7µM,.,.,6.57µM,.
O=C(Nc1ccncc1)c1cccs1,.,?,.,.,?,.
Cc1ccc2[nH]c(=O)c(C(c3nnnn3C3CCCC3)N(Cc3cccnc3)Cc3ccco3)cc2c1 (stereo not given),.,/,.,.,?,.
Cc1ccc(C=Nc2cccnc2N)cc1,?,.,13,.,.,19
O=C(O)CSc1nnc(CNc2cccc(C(F)(F)F)c2)n1Cc1ccco1,.,6.57µM,.,.,.,.
Cc1ccc(C(=O)n2c(=S)nc3ccccn32)cc1,.,.,54,.,/,49
COc1ccc(CCc2nnc(CCC(=O)NCC3CCCO3)o2)cc1 (stereo not given),.,.,.,.,.,.
CC1(C)CC(=O)c2cnc(N3CCN(c4ccccc4)CC3)nc2C1,.,?,.,.,.,.
COC(=O)c1ccccc1NC(=O)/C=C/c1ccco1,.,.,53.4,.,?,38.3
CCNc1nc(Cl)nc(NNC(=O)C(C)Oc2ccccc2)n1 (stereo not given),.,?,.,.,.,.
SMILES,Giardia FBPA inh,Pf growth 96h,Shiga toxin inh,NS1 function inh,Pf growth 48h,Cycloheximide cs
C#CCOCCOCCOCCNc1nc(N2CCN(C(=O)CCCCCCCCCCNC(=O)Cn3cc(C[C@@H](C)O)nn3)CC2)nc(N2CCN(C(=O)CCCCCCCCCCNC(=O)[C@@H](CCSC)n3cc(CCO)nn3)CC2)n1,/,0.147µM,/,/,0.185µM,/
N#Cc1c2c(c(NCc3cccnc3)n3c1nc1ccccc13)CCC2,.,/,.,.,2.9µM,.
CC(C)Oc1ccc(/C=N/NC(=O)c2nnn(-c3nonc3N)c2CN(C)c2ccccc2)cc1,.,.,.,?,.,.
O=C(CC1C(=O)NCCN1Cc1ccccn1)NCCc1ccccc1F (stereo not given),/,?,36.2,.,4.65µM,.
O=C(Nc1cc(-c2ccccc2)cs1)c1ccco1,/,2.3µM,/,/,?,/
CCCCN(C(=O)c1c(C)noc1C)c1c(N)n(CCC)c(=O)[nH]c1=O,/,.,/,/,.,/
CCOC(=O)OCC1OC(C#Cc2ccccc2)C=CC1Oc1cccc(N(C)C)c1 (stereo not given),.[12.9 µM],/,/,/,/,/
N#Cc1cc2ccccc2nc1SCC(=O)Nc1ccc(S(=O)(=O)N2CCCC2)cc1,.,?,.,?,9.28µM,.
O=C(NC1=NCCS1)c1cc(-c2cccc(Br)c2)nc2ccccc12,.,.,.,.,?,20
CCOc1ccc(CNC(=O)CCc2cn(C)c3ccccc23)cc1OC,.,.,.,.,.,.
O=C(Cc1ccc(Br)cc1)NNC(=O)Nc1ccc(Cl)cc1,.,.,.,.,.,.
O=C(O)c1ccc2ncsc2c1,.,?,68.0,.,?,26.9
CCN(CC)S(=O)(=O)c1ccc(/C=C/C(=O)Nc2ccc(Br)cc2F)cc1,.,5.2µM,.,.,12µM,.
O=C(Nc1ccc2c(c1)OCCO2)NC12CC3CC(CC(C3)C1)C2,.,.,107.9,.,.,49.2
Cc1cc(=O)[nH]c(SCC(=O)Nc2nc(-c3ccccc3)cs2)n1,.,?,.,.,.,.
COc1ccc(/C=C/c2nnc(NC(=O)COc3ccccc3)s2)cc1,.,.,.,.,.,.
c1coc(CNc2c3c(nc4ncnn24)CCC3)c1,.,.,.,.,/,.
CS(=O)(=O)Nc1cccc(-c2nccc(NCc3cccs3)n2)c1,.,/,/,/,/,/
CN(C)c1ccc(N=Nc2ccccc2C(=O)OCC(=O)N2CCCCCC2)cc1,.,.,56,.,.,28
COc1ccc(C(=O)NCCc2c[nH]c3ccccc23)cc1,.,?,77,.,.,45
O=C(NCCc1ccc(F)cc1)c1ccc([N+](=O)[O-])cc1,.,.,67,.,.,34
Cc1ccc(OCC(O)Cn2c(N3CCCCC3)nc3c2c(=O)[nH]c(=O)n3C)cc1C (stereo not given),.,.,.,.,.,.
CC(C)(C)Nc1nc(N)nc(Cl)n1,.,.,.,.,.,.
O=C(/C=C/c1ccccc1)NC1CCSC1=O (stereo not given),.,10µM,70,.,.,39
COC(=O)c1ccc(COc2cc(C)ccc2C)o1,.,.,91,.,.,46
SMILES,Giardia FBPA inh,Pf growth 96h,Shiga toxin inh,NS1 function inh,Pf growth 48h,Cycloheximide cs
COc1ccc(/C=C/C(=O)c2c(C)nc3ccccn23)cc1,.,?,107,.,.,48
COc1cccc(C2CC(=O)C3=C(C2)Nc2ccccc2N(C(=O)CCC(=O)O)C3c2ccc(F)cc2)c1 (stereo not given),?,.,.,.,.,.
CC1Cc2cc(S(=O)(=O)N3CCC(C(=O)N(C)Cc4ccco4)CC3)ccc2N1C(=O)C1CCC1 (stereo not given),.,?,.,.,12µM,.
COC(=O)NC/C=C\c1nc(CCCO)co1,.[12.9 µM],/,/,/,/,/
Cc1ccc(NS(=O)(=O)c2ccc(Br)s2)nc1,7.92µM,.,.,.,.,.
COc1ccc2nc(SCC(=O)Nc3ccc(S(=O)(=O)N4CCCC4)cc3)c(C#N)cc2c1,.,?,.,.,3.29µM,.
Clc1ccc(C2C3=C(Nc4ncnn42)c2ccccc2CC3)cc1 (stereo not given),.,?,.,.,/,.
Cc1oc2ccc(O)cc2c1C(=O)c1ccc([N+](=O)[O-])cc1,.,.,.,.,.,.
